Most compounds without a hit are left out; they make up all but 7.9% or so of the library.
HT1080 IDH1KD tx: qHTS for induction of synthetic lethality in tumor cells producing 2HG: qHTS for the HT-1080-IDH1KD cell line; actives 2% (n = 360,000); HT-1080 IDH1 knockdown viability, ATP luminescence, 48 h; Potency, µM (titrated, usually from 46.1 µM), without a hit: top-dose activity, negative = toxicity, most hits filed as cytotoxic;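 further: 0% = DMSO wells and -100% = cell-free medium wells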
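Assay cells: HT-1080 with IDH1 knockdown, 750 per well, RPMI/5% FBS. Exposure: 48 h at 37 °C following 2 h pre-incubation. Read: CellTiter-Glo luminescence; fitted concentration-response, curve class assigned.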
KB-3-1 tox: qHTS assay for MDR1-selective chemotherapeutics: Primary screen using the parental adenocarcinoma cell KB-3-1 | KB-3-1 viability, CellTiter-Glo ATP luminescence, 72 h | Potency, µM (series often up to 46.1 µM), actives largely listed as cytotoxic | actives 1.4% (n = 400,000); further: on the % scale 0 is the no-effect control and ±100 the full control effect; nearly all actives have a fitted effect of over 60% in size
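KB-3-1 cells, DMEM (no phenol red) + 10% FBS; compound by pin transfer, 72 h, 37 °C. Readout: CellTiter-Glo luminescence after 10 min. Data normalized, curve-fitted.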
KB-V1 MDR tox: qHTS assay for MDR1-selective chemotherapeutics: Primary screen using the drug-selected MDR subline cells KB-V1. actives 3.4% (n = 400,000). KB-V1 MDR cells viability, CellTiter-Glo, 72 h. Potency, µM (titrated, usually from 46.1 µM), actives largely listed as cytotoxic; further: on the % scale 0 is the no-effect control and ±100 the full control effect; nearly all actives have a fitted effect of over 60% in size
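Potencies derive from concentration-effect curves fitted to normalized luminescence (CellTiter-Glo) of KB-V1 cells treated for 72 h at 37 degrees C in phenol-red-free DMEM containing 10% FBS.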
HT1080NT lethal: qHTS for induction of synthetic lethality in tumor cells producing 2HG: qHTS for the HT-1080-NT fibrosarcoma cell line. HT-1080-NT fibrosarcoma viability, CellTiter-Glo ATP luminescence, 48 h. Potency, µM (series often up to 46.1 µM), without a hit: at the top dose activity, negative = less viability, most hits filed as cytotoxic. actives 1.6% (n = 360,000). AID 686970, 2013;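 further: NT is the 2HG producing partner of a matched IDH1 knockdown line; 0% = DMSO-treated cells and -100% = media-only wells without cells; nearly all actives have a fitted effect of over 55% in size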
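Toxicity toward the 2HG-producing NT line was scored as %Activity, normalised to DMSO and no-cell wells, from CellTiter-Glo luminescence after 48 hours' treatment.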
SW480 rereplic: A quantitative high throughput screen for small molecules that induce DNA re-replication in SW480 colon adenocarcinoma cells; SW480 DNA re-replication, Hoechst DNA content imaging, 48 h; Potency, µM (doses to about 46.1 µM), for inactives: at the top dose re-replication activation, actives largely listed as activators; actives 1.8% (n = 340,000); AID 624297, 2012; further: % of control where 0% means no effect; nearly all actives have a fitted effect of over 55% in size
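Compounds, transferred as 23 nL by pin tool, were incubated with cells for 48 hr; DNA content per nucleus was then quantified by Hoechst staining and fluorescence plate imaging.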
MCF10A rerep: A quantitative high throughput screen for small molecules that induce DNA re-replication in MCF 10a normal breast cells | MCF 10A DNA re-replication, Hoechst nuclear intensity, 48 h | Potency, µM (top dose mostly 46.1 µM), inactives show top-dose activity, positive = re-replication, actives largely listed as activators | actives 2.9% (n = 350,000); further: % of control where 0% means no effect; nearly all actives have a fitted effect of over 50% in size
Numbers without * were called inactive; i = inactive; ? = inconclusive; . = no result given; ! = not confirmed by another sample; [ ] = another dose, or the depositor's remark. The call rests on the fitted dose curve; in most records, active means well fitted curve in the direction sought with a large enough effect; inconclusive means small, poorly fitted or top-dose-only effect, or another doubt; inactive means no such curve, though single readings can be large; an effect the other way counts as inactive or inconclusive. Potency means the concentration at half of the fitted maximal effect.

SMILES	HT1080 IDH1KD tx	KB-3-1 tox	KB-V1 MDR tox	HT1080NT lethal	SW480 rereplic	MCF10A rerep
O=c1[nH]c2ccc(Cl)cc2c(-c2ccccc2)c1SC(=S)N1CCCCC1	16µM*	i	i	?	-1%	?
OCC1OC(n2cnc3c(NCc4ccco4)ncnc32)C(O)C1O (centres undefined)	12µM*	13µM*!	?	12µM*	8.2µM*	1µM*
Cc1cc(C)c2nccc(C)c2c1	.	i	i	.	.	.
O=C(CN1C(=O)c2cccc3cccc(c23)C1=O)NCCCO	18%	i	i	17%	-11%	-1%
COc1cc(Br)cc(/C=N/NC(=O)Cc2ccccc2)c1O	8.2µM*	i	i	18µM*	?	?
CC1(C)c2ccccc2C(=O)c2ccccc21	2%	i	i	8%	-4%	5%
COc1ccc(-c2csc(NC(=O)CCCc3nc4ccccc4c(=O)[nH]3)n2)cc1OC	-1%	i	i	1%	-6%	15%
CCSc1nnc(NC(=O)C2CCN(C(=O)c3ccc(F)cc3)CC2)s1	-1%	i	21µM*	4%	-5%	5%
Nc1cccc(CCc2nc3cc4ccccc4cc3[nH]2)c1	10µM*	5.2µM*	5.8µM*	?	3.7µM*	7.3µM*
CC(C)C(C)NC(=O)COc1ccc(-c2ccccc2)cc1 (centres undefined)	-1%	i	?	1%	4%[9.22 µM]	18%
CS(=O)(=O)c1ccc2nc(NC(=O)c3ccc(NS(=O)(=O)c4ccc(F)c(F)c4)cc3)sc2c1	0%	i	i	0%	-3%	?
COc1ccccc1C(C)NC(=O)CCC(=O)N1CCN(S(=O)(=O)c2ccc(Cl)cc2)CC1 (centres undefined)	-10%	?	18µM*	-9%	8%	4%
O=C(N/N=C/c1ccco1)C1CC1(c1ccccc1)c1ccccc1 (centres undefined)	-5%	i	21µM*	9%	-12%	2%
CCOc1cc(/C=N/Nc2ncnc(Cl)c2N)ccc1O	17%	i	?	8%	1%	?
Cc1ccc2cc(C#N)c(N3CCN(C(=O)c4ccccc4)CC3)nc2c1	-7%	i	i	0%	?	0.58µM*
O=C(O)c1ccc2oc(=O)c(S(=O)(=O)c3ccccc3)cc2c1	10%	i	?	-1%	-8%	-10%
COc1ccc(CCNC(=O)CCCn2c(=O)c3ccccc3n(Cc3ccccc3C)c2=O)cc1OC	.	i	i	.	.	.
CN(CC(=O)Nc1ccc(OC(F)(F)F)cc1)C(=O)c1ccccc1SCC(=O)N1CCCC1	-1%	16µM*	7.3µM*	2%	-1%	-8%
N#Cc1ccc(NC(=O)Nc2ccc(Cl)cc2)cc1	?	21µM*	?	15µM*	2%	-2%
CCN(CC)c1nc(Nc2ccccc2)nc(Oc2ccc(C(=O)OC)cc2)n1	6%	?	?	7%	21µM*	?
Cn1cc(SCC(=O)O)c2ccccc21	-3%	i	i	-5%	-17%	11%
Cc1cccc(-n2c(C)cc(/C=C3\C(=N)N4N=C(CC(C)C)SC4=NC3=O)c2C)c1	18%	i	i	17%	-3%	1%
C(=Nc1cnc2ccccc2c1)c1cccnc1	.	i	i	.	.	.
COc1cc2ccccc2cc1C(=O)Nc1ccc(Cc2ccncc2)cc1	?	18µM*	9.2µM*	-30%	18µM*	21µM*
CCN(CC)C(=O)COc1ccc2c3c(c(=O)oc2c1)CCCC3	?	i	i	18%	-10%	10%
SMILES	HT1080 IDH1KD tx	KB-3-1 tox	KB-V1 MDR tox	HT1080NT lethal	SW480 rereplic	MCF10A rerep
O=C(COC(=O)c1ccccc1F)Nc1ccc(S(=O)(=O)N2CCOCC2)cc1	-2%	i	i	-4%	-9%	8%
N#Cc1c(NC(=O)CSc2ncc(-c3ccccc3)n2CC2CCCO2)sc2c1CCCC2 (centres undefined)	?	?	3.3µM*	?	5%	?
CCc1nc2ccc(C(=O)NCCOc3ccc(OC)cc3)cn2c1N(CC)CCN(C)C	-3%	i	i	0%	.	.
Cc1cc(NC(=O)CSc2nnc(-c3ccccc3)c(-c3ccccc3)n2)no1	5.2µM*	7.3µM*	5.2µM*	2.9µM*	3.7µM*	12µM*
Cc1onc(-c2ccccc2Cl)c1C(=O)NC(=S)Nc1ccc(C(C)C)cc1	9%	i	i	18%	-7%	4%
O=C(c1cc(C2CC2)nc2ccccc12)N1N=C(C(F)F)CC1(O)C(F)F (centres undefined)	-1%	i	?	-1%	24%	?
O=C(Nc1ccccc1N1CCCCC1)c1cccs1	15%	i	i	0%	7%	21µM*
CCOC(=O)c1c(NC(=O)CN2CCN(C)CC2)sc(C(=O)Nc2ccccc2)c1C	23µM*	i	i	?	-17%	21%
CNC(=O)c1ccsc1NC(=O)c1sc2ccccc2c1Cl	-16%	i	i	?	?	29µM*
CCOC(=O)N1CCN(c2nc3ccccc3n3cnnc23)CC1	23%	i	i	6%	2%	-1%
O=C(Cc1ccccc1)NNc1ccc2ccccc2c1	3.7µM*	?	i	?	-8%	16%
COc1cc(/C=C/CN2CCC(C(=O)NC(c3ccc(F)cc3)c3ccc4ccccc4n3)CC2)ccc1OC(C)=O (centres undefined)	?	?	i	16µM*	.	.
CC(C)CCNC(=O)Cn1c(SCc2cccc(F)c2)nc2ccncc21	.	i	i	.	.	.
S=C(Nc1ccc(Nc2ccccc2)cc1)NN1CCOCC1	8%	i	i	11%	-4%	7%
Cc1cccc2cc(CN(CCN(C)C)C(=S)Nc3ccccc3)c(=O)[nH]c12	-20%	i	23µM*	-13%	?	8%
Cn1nc(C(F)(F)F)c(C(=O)Nc2ccc(F)cc2F)c1Oc1cccc(Cl)c1	-29%	i	?	-5%	0%	-11%

From PubChem BioAssay
